Screening results from PubChem.
Hits are enriched below; roughly 9% of the tested compounds scored in any of these assays.
ALDH1A1 block: inhibitors of human aldehyde dehydrogenase 1A1. Potency, µM (top dose mostly 75.3 µM), for the others: top-dose activity, negative = inhibition, hits mostly inhibitors. P00352. Purified ALDH1A1, NADH fluorescence, propionaldehyde substrate. AID 1030. hit rate 7.3% among 220,000; active means well fitted inhibition curve with a large enough effect, not every such curve was filed as active; inconclusive means small, poorly fitted or top-dose-only effect, or another doubt; inactive means no such curve, though single readings can be large or run the other way;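 further: plate controls were no enzyme wells and a reference inhibitor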
IMPase Li cell: IMPase inhibition in cells with lithium potentiation; CHO-M1 cells, IP1 TR-FRET (IP-One), carbachol + lithium; Potency, µM (highest dose often 59.4 µM), inactives show top-dose activity, negative = IMPase inhibition, hits mostly inhibitors; hit rate 0.35% among 210,000; AID 1457;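 further: IP1 builds up when IMPase is blocked and the TR-FRET signal falls; plate controls were basal vehicle for no effect and high inhibitor control for full effect; nearly all actives have a fitted effect of over 50% in size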
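Readout is a homogeneous TR-FRET IP1 immunoassay (Ex 320, Em 665 and 620), where raised cytosolic IP1 lowers signal. Cells were CHO-M1 treated 30 min at 37C with test compounds plus a little lithium; AC50 values came from Hill-equation fitting.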
HPGD block: blocks human HPGD enzyme activity. P15428. purified HPGD, NADH fluorescence kinetic, PGE2 substrate. Potency, µM, without a hit: top-dose activity change, negative = inhibition, hits mostly inhibitors. hit rate 4.3% among 150,000. AID 894; active means well fitted inhibition curve with a large enough effect, not every such curve was filed as active; inconclusive means small, poorly fitted or top-dose-only effect, or another doubt; inactive means no such curve, though single readings can be large or run the other way
Target sequence (P15428 whole entry, looked up): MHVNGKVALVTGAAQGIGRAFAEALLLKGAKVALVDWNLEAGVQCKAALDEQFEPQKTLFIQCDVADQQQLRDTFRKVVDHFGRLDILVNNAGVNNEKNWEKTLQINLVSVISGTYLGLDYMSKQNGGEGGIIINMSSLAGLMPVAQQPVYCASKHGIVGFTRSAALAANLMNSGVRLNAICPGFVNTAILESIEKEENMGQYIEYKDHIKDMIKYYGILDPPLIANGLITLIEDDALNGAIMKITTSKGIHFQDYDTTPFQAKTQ
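NADH formation kinetics: reaction with 30 uM PGE2 and 1 mM NAD+ (final), 20 nM enzyme, Tris-HCl pH 8 with Tween 20, after 15 min compound preincubation at room temperature. Fluorescence change, last versus first of five reads.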
Luc counter: counter-screen: inhibitors of Kinase-Glo firefly luciferase; Q27757; Kinase-Glo luciferase, ATP luminescence, 8 min; Potency, µM (highest dose often 38.3 µM), without a hit: top-dose activity change, negative = inhibition, usual class: inhibitors; hit rate 0.28% among 200,000; AID 1379; further: nearly all actives have a fitted effect of over 60% in size
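Compounds were added to a substrate mix at pH 7.2 (50 mM imidazole, 10 uM ATP, within the enzyme's linear range), followed by Kinase-Glo detection reagent; luminescence was measured after 8 minutes at ambient temperature.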
LMNA splice mod: LMNA splicing modulation; HeLa LMNA splicing GFP/RFP minigene ratio, 48 h; Potency, µM (titrated, usually from 46.1 µM), for the others: at the top dose ratio change, negative = inhibition, usual class: inhibitors; hit rate 0.01% among 200,000; AID 1487; active means well fitted inhibition curve with a large enough effect in the signal ratio, with a control signal flat, not every such curve was filed as active; inconclusive means small, poorly fitted or top-dose-only effect, or effect the other way, or a change in a side signal; the % refers to the signal ratio
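S3 HeLa stable clones carrying a lamin A-EGFP splicing minigene plus DsRed2 were seeded at 600 cells/well in Opti-MEM with 2% FBS, pin-dosed and incubated 48 h at 37°C. Acumen cytometry (488 nm) gave the GFP/RFP total-intensity ratio.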
* marks the source's active call; other numbers are inactive results; ? = inconclusive; nt = no result shown; [ ] = dose if it differs, or a comment. Unless noted, the call rests on the fitted dose curve; in most records, active means well fitted curve in the direction sought with a large enough effect; inconclusive means small, poorly fitted or top-dose-only effect, or another doubt; inactive means no such curve, though single readings can be large; an effect the other way counts as inactive or inconclusive. Unless noted, on the % scale 0 is the no-effect control and ±100 the full control effect; potency means the concentration at half of the fitted maximal effect.

SMILES	ALDH1A1 block	IMPase Li cell	HPGD block	Luc counter	LMNA splice mod
Cc1c(NC(=O)/C(C#N)=C/c2ccc(-c3cccc(Cl)c3)o2)c(=O)n(-c2ccccc2)n1C	4%	12%	18µM*	1%	-17%
Cc1ccc(C(=O)CCC(=O)N2CCN(C(=O)c3ccco3)CC2)cc1	22µM*	2%	nt	1%	4%[46 µM]
CC1CCN(C(=O)c2ccc3c(Cl)c4c(nc3c2)CCCC4)CC1	4.5µM*	-1%	nt	2%	nt
CCOC(=O)c1sc2nc(C)nc(SCC(=O)N(C)C3CCS(=O)(=O)C3)c2c1C (centres undefined)	?	10µM*	nt	-6%	nt
CCn1c(SCC(=O)N2c3ccccc3Sc3ccccc32)nc2c1c(=O)n(C)c(=O)n2C	11µM*	7%[38.3 µM]	-12%	-3%	2%
COCCNC(=S)NNc1ccccc1[N+](=O)[O-]	25µM*	8%	nt	-2%	nt
CC(=O)/C=C(\C)Nc1c(C)n(C)n(-c2ccccc2)c1=O	-7%	0%	nt	0%	?
CCn1c(SCC(=O)Nc2nonc2C)nnc1-c1ccco1	14µM*	18%[38.3 µM]	?	-5%	1%
COCC(=O)Nc1ccc(-c2cn3cccnc3n2)cc1	?	11µM*	?	-19%	1%
CCOc1ccc(NC(=O)CCC(=O)NNS(=O)(=O)c2ccccc2[N+](=O)[O-])cc1	-5%	0%	nt	2%	nt
CC(=O)OCC(=O)[C@@]12OC(C)(C)O[C@@H]1C[C@H]1[C@H]3C[C@H](F)C4=CC(=O)C=C[C@@]4(C)[C@]3(F)[C@H](O)C[C@@]12C	-8%[20.9 µM]	-6%	-4%	1%[17.1 µM]	?
O=C(Nc1ccc2cn[nH]c2c1)c1ccccc1F	7%	5%	?	-1%	2%
O=C(NNC(=O)c1ccc(NC(=O)c2ccccc2)cc1)c1ccccc1	6%	-9%	nt	1%	9%[46 µM]
Cc1ccc(CN2CCN(Cc3cc(=O)c4ccccc4[nH]3)CC2CCO)o1 (centres undefined)	18µM*	16%	nt	-1%	nt
C=C(C)C(=O)OCCCCCC	8%	-13%	1%	nt	nt
O=C(CCS(=O)(=O)c1ccc(Br)s1)NCc1ccccc1	1%	10%[38.3 µM]	4%	-5%	7%
O=C(N/N=C/c1coc2ccccc2c1=O)c1cc(O)cc(O)c1	?	0%	nt	-1%	nt
O=C(Nc1ccccc1F)c1ccc(COc2ccc(Cl)cc2Cl)o1	28µM*	11%	-15%	2%	-13%
COC(=O)c1c(NC(=O)/C=C/C(=O)O)sc(C)c1-c1ccc(C)cc1	?	-1%	nt	4%	18%[46 µM]
C=CCNC(=O)c1ccccc1NC(=O)c1cccc2ccccc12	?	27%[38.3 µM]	-19%	-5%	-16%
c1ccc2c(c1)C(=Nc1ccc(N=C3c4ccccc4-c4ccccc43)cc1)c1ccccc1-2	17%[13.5 µM]	11%	-4%	-1%[7.66 µM]	nt
COc1ccc(Nc2nc(NCc3ccco3)nc(N/N=C/c3ccc(O)cc3)n2)cc1	4%	1%	?	-2%	?
COc1ccc(/C=C(\C#N)C(=O)Nc2cc(S(=O)(=O)N3CCOCC3)ccc2N2CCCC2)cc1	10µM*	5%	13µM*	4%	6%
O=C(CSc1nnnn1-c1cccnc1)Nc1ccc(OCc2ccccc2)cc1	4µM*	25%[38.3 µM]	-12%	-6%	2%
CC1CCN(C(=O)CN2C(=O)C(=O)c3ccccc32)CC1	0.35µM*	-1%[38.3 µM]	-7%	3%	-7%
SMILES	ALDH1A1 block	IMPase Li cell	HPGD block	Luc counter	LMNA splice mod
COC(=O)C1Cc2ccccc2CN1C(=O)CCl (centres undefined)	0.4µM*	-7%	nt	0%	?
COc1cc(NS(=O)(=O)c2cc(Br)cc3c2N(C(C)=O)C(C)C3)cc(OC)c1 (centres undefined)	nt	nt	nt	nt	4%[46 µM]
COc1ccc(CNC(=O)c2ccc3nc(CCc4ccccc4)oc3c2)c(OC)c1	nt	nt	nt	nt	8%[46 µM]
CCCNC(=O)c1ccc(SC)cc1OC	?	-1%[38.3 µM]	25µM*	-5%	-4%
CN(C)c1ccc(/C=N/N2C(=S)SC(C)(C)C2N(O)C(=O)Nc2ccc([N+](=O)[O-])cc2)cc1 (centres undefined)	13µM*	-1%[38.3 µM]	-12%	-5%	-12%
CCC(C)c1ccc(NC(=O)COc2c(F)c(F)c(C(F)(F)F)c(F)c2F)cc1 (centres undefined)	?	9%	1%	2%	2%
O=C(CNC(=O)c1ccc([N+](=O)[O-])cc1)c1ccccc1	1%	6%[38.3 µM]	-1%	-3%	5%
CC(=O)c1cc2c(cc1O)OC(C)(C)C=C2	?	24%	25µM*	-5%	nt
NC(=O)c1ncc(C(F)(F)F)cc1Cl	0%	-5%	nt	-2%	12%[46 µM]
CCNc1sc(C(=O)OCC)c(N)c1C#N	11%	-2%	nt	-2%	nt
O=[N+]([O-])c1ccc(OC/C=C2\Oc3ccc([N+](=O)[O-])cc3C2N2CCOCC2)cc1 (centres undefined)	25µM*	63%[38.3 µM]	-7%	4%	-13%
CCN(C(=O)COC(=O)c1[nH]c(=O)[nH]c(=O)c1N)c1ccccc1	?	6%	nt	-1%	-12%[46 µM]
Oc1c(C(c2ccccc2Cl)N2CCCC2)ccc2cccnc12 (centres undefined)	?	20%	nt	1%	2%[46 µM]
Cc1cccc(C)c1NC(=O)c1cn(-c2ccccc2)nc1-c1ccccc1	11%	1%	-8%	-3%	9%
Cc1cc(C)c2[nH]c(=O)c(CN(Cc3nnnn3C3CCCC3)C3CCCCC3)cc2c1	18µM*	13%[38.3 µM]	-8%	-2%	10%
Nc1ccc(C(=O)N(CCO)CCO)cc1	-1%	-2%	nt	2%	nt
CCc1ccc(CNC(=O)CN2C(=O)CSc3ccc(S(=O)(=O)N4CCOCC4)cc32)cc1	nt	nt	nt	nt	5%[46 µM]
O=C1/C(=C/c2ccc(C(=O)O)cc2)CCC/C1=C\c1ccc(C(=O)O)cc1	-1%	-4%	20µM*	0%	19%
O=C1C(=O)N(CNc2ccccn2)c2ccccc21	3.2µM*	-1%[38.3 µM]	-17%	-2%	5%
Cc1cccc(CNC(=O)C2CCCN(S(=O)(=O)c3cn(C)cn3)C2)c1 (centres undefined)	nt	nt	nt	nt	17%[46 µM]
CCCCCN1C=CC=C/C1=C\C=C(C#N)C#N	0.45µM*	nt	nt	nt	nt
CC1C(=O)OC2C(O)C34C5CC(C(C)(C)C)C36C(OC(=O)C6O)OC4(C(=O)O5)C12O (centres undefined)	6%	4%	-3%	-2%	nt
O=C(Cc1nc2ccccc2[nH]1)c1ccc([N+](=O)[O-])cc1	18µM*	nt	nt	nt	nt
Cc1ccccc1S(=O)(=O)Cc1ccc(C(=O)NCc2cccnc2)o1	14µM*	27%[38.3 µM]	-8%	1%	-14%
